# Assay results as given in PubChem BioAssay (EPA / NIEHS).
# Several values for one entry are separate records, joined by “and”; a condition that tells them apart may be missing. Identical values can stand only once. Records with an inconclusive call do not appear. A structure can be active in one record and inactive in another. Activity calls are given as the source filed them. The calls were made as follows, unless noted: active = hit-call score of the fitted dose curve at least 0.9, where 1 is the maximum; inactive = score below 0.9.
# Columns and labels:
# [1] = CCTE_Harrill_HTTr_Viability_MCF7: CCTE's 6-hour Cell Viability Assessment for the High-Throughput Transcriptomics (HTTr) Platform, in MCF-7 cells cultured in DMEM + 10% fetal bovine serum, Harrill Lab (AID 2284010)
# Method in brief: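 MCF-7 cells in DMEM + 10% FBS, 384-well, exposed 6 h to an eight-point dilution series. Membrane integrity scored by high-content imaging of propidium iodide exclusion; bidirectional fit versus DMSO.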
# [2] = CCTE_Harrill_HTTr_Apoptosis_MCF7: CCTE's 6-hour Apoptosis Assessment for the High-Throughput Transcriptomics (HTTr) Platform, in MCF-7 cells cultured in DMEM + 10% fetal bovine serum, Harrill Lab (AID 2284011)
# Method in brief: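 Cells are dosed with test chemicals at eight concentrations and imaged 6 hours later for caspase-3/7 activity using a green fluorogenic detection reagent. Activity is fitted in both directions against DMSO controls.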
# [3] = CCTE_Harrill_HTTr_CellCount_MCF7: CCTE's Cell Proliferation Assessment for the High-Throughput Transcriptomics (HTTr) Platform, Harrill Lab (AID 2284012; active = hit-call score of the fitted dose curve at least 0.9, where 1 is the maximum;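 also: cells exposed to compound for six hours; intended direction is loss of nuclei count meaning fewer cells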)
# Method in brief: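 MCF7 cells exposed 6 hours to an eight-point dilution series; Hoechst-stained nuclei counted by high-content imaging. Bidirectional curve fitting against DMSO baseline.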
# [4] = CCTE_Shafer_MEA_dev_firing_rate_mean: CCTE's Neural Network Formation Assay for Mean Firing Rate, Shafer Lab (AID 2284031);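 as to AC50: curve fitted for loss of firing so AC50 reflects decreased mean firing rate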
# Method in brief: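 Primary rat cortical neurons on 48-well MEA plates, exposed from plating day 0 with dosing renewed on DIV 5 and 9. Mean well firing rate over active electrodes, recorded days 5, 7, 9, 12, summarised as trapezoidal AUC.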
# [5] = CCTE_Shafer_MEA_dev_per_burst_spike_percent: CCTE's Neural Network Formation Assay for Percent of Spikes in a Burst, Shafer Lab (AID 2284032);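 as to AC50: fitted as a decrease in burst spike percentage below DMSO baseline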
# Method in brief: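 Rat primary cortical neurons on 16-electrode MEA wells, dosed from plating day 0 for 12 days with renewal on DIV 5 and 9; spikes-in-bursts percentage averaged over bursting electrodes, collapsed as AUC across days 5, 7, 9, 12; loss direction versus DMSO.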
# [6] = molecular target: Estrogen receptor (Homo sapiens) (UniProt P03372); assay: CCTE_Deisenroth_AIME_384WELL_LUC_Active: CCTE's 384-well Estrogen Receptor Transactivation Assay with AIME metabolic competence (ERTA luciferase; metabolism positive), Deisenroth Lab (AID 2284030; active = hit-call score of the fitted dose curve at least 0.9, where 1 is the maximum)
# Sequence of Estrogen receptor (Homo sapiens) (P03372 whole entry, looked up): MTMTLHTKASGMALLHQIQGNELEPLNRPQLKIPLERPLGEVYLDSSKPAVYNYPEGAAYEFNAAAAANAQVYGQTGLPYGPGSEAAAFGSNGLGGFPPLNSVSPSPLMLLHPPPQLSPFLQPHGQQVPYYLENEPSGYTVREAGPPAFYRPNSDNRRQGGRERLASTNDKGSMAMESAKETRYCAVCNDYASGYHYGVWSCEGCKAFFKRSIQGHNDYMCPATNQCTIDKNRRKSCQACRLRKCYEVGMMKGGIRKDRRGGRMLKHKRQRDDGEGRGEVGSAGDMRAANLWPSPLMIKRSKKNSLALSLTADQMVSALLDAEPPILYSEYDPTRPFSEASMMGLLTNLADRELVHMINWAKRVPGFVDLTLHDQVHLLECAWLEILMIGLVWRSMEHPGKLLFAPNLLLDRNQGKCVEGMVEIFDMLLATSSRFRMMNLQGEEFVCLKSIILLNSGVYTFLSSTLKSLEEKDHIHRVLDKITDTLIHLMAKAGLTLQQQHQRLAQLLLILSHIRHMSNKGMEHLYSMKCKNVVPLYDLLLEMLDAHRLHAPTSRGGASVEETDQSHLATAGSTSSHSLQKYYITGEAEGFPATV
# Method in brief: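 In this metabolism-positive format, a 2-hour exposure to alginate-immobilized rat S9 precedes a 24 hour luciferase transactivation readout in VM7Luc4E2 cells. Dosing spans 10 concentrations from 0.002 to 200 uM.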
# [7] = CCTE_Deisenroth_AIME_384WELL_CTox_Active: Cytotoxicity Assessment (CTOX) in CCTE's 384-well Estrogen Receptor Transactivation Assay with AIME metabolic competence (metabolism positive), Deisenroth Lab (AID 2284037; active = hit-call score of the fitted dose curve at least 0.9, where 1 is the maximum;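 also: chemicals first conditioned 2 h by alginate-bound induced rat liver S9 before cells; activity means signal loss indicating cell death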)
# Method in brief: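 Cytotoxicity in VM7Luc4E2 breast cells, 24 hour, measured as protease-substrate fluorescence loss, after 2-hour metabolic conditioning with induced rat hepatic S9 in alginate microspheres. Concentrations 0.002 - 200 uM, 10 points, bidirectional fitting.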
# [8] = CCTE_Shafer_MEA_acute_burst_number: CCTE's Neural Acute Assay for Single-Electrode Bursts, Shafer Lab (AID 2284013)
# Method in brief: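 Spontaneous network activity of primary rat cortical neurons was recorded extracellularly on microelectrode arrays at 37 C, with 40-min periods before and during exposure to 0.03-40 uM compound on DIV 13 or 15.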
# [9] = CCTE_Shafer_MEA_acute_burst_duration_mean: CCTE's Neural Acute Assay for Mean Burst Duration, Shafer Lab (AID 2284014);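 also: hits are decreases in mean burst duration relative to DMSO controls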
# Method in brief: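 Read-out is the per-well percent change in mean burst duration (first to last spike within a single-electrode burst) between 40-min recordings before and after compound. Cultures were primary rat cortical neurons on MEAs, dosed at 0.03-40 uM on DIV 13 or 15.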
# [10] = CCTE_Shafer_MEA_acute_per_burst_spike_number_mean: CCTE's Neural Acute Assay for Average Number of Spikes Per Burst, Shafer Lab (AID 2284015);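 also: hits are decreases in mean spikes per burst versus baseline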
# Method in brief: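 Read-out: percent change in mean spikes per burst, each well's post-exposure 40-min recording versus its own 40-min baseline. Rat cortical cultures, DIV 13 or 15, compounds 0.03-40 uM; DMSO is negative control, loss-of-signal fitting.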
# [11] = CCTE_Shafer_MEA_acute_interburst_interval_mean: CCTE's Neural Acute Assay for Mean Interburst Interval, Shafer Lab (AID 2284016);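 also: percent change of mean interburst interval versus each well's own pre-dose baseline; curves fitted for decrease in interburst interval relative to DMSO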
# Method in brief: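 Rat cortical cultures, DIV 13/15; 20 min equilibration, 40 min baseline, compound 0.03-40 uM, 40 min re-recording, 37 C. Spikes detected at 8x rms noise (300-5000 Hz band-pass). Endpoint: % change in interburst interval, fitted in loss direction vs DMSO.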
# [12] = CCTE_Shafer_MEA_acute_burst_percentage_mean: CCTE's Neural Acute Assay for Percentage of Spikes in a Burst, Shafer Lab (AID 2284017);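 as to AC50: curve fitted for loss of signal so potency reflects decreased burst percentage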
# Method in brief: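 Rat cortical cultures, DIV 13/15, 37 C. Spikes detected at 8x rms noise (300-5000 Hz band-pass). Burst spikes/total spikes averaged across electrodes per well; % change post- vs pre-treatment (40 min each), loss-of-signal fit vs DMSO.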
# [13] = CCTE_Shafer_MEA_acute_burst_percentage_std: CCTE's Neural Acute Assay for Standard Deviation of Burst Percentage, Shafer Lab (AID 2284018);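 also: fitted in the negative direction so actives lower burst percentage SD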
# Method in brief: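 Value is percent change from baseline in the across-electrode SD of spikes-in-bursts percentage, wells with >/= 10 active electrodes. Acute 40-min exposure to 0.03-40 uM on DIV 13 or 15 rat cortical cultures, recorded at 37 C after 40-min baseline.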
# [14] = CCTE_Shafer_MEA_acute_per_network_burst_spike_number_mean: CCTE's Neural Acute Assay for Average Number of Spikes in a Network Burst, Shafer Lab (AID 2284019)
# Method in brief: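 Read-out is mean spike count per network burst, taken as percent change between a 40-min pre-exposure and a 40-min post-exposure recording per well. Rat primary cortical neurons on MEAs at 37 C, DIV 13 or 15; compounds at 0.03-40 uM.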
# [15] = CCTE_Shafer_MEA_acute_per_network_burst_spike_number_std: CCTE's Neural Acute Assay for Standard Deviation of Number of Spikes in a Network Burst, Shafer Lab (AID 2284020);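 also: fitted for decrease in spike-number SD versus DMSO so actives lower it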
# Method in brief: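 Spontaneous network activity of primary rat cortical neurons is recorded extracellularly before and after a 40-min compound exposure (0.03-40 uM) at 37 C. The endpoint is the well's percent change in burst spike-number SD.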
# [16] = CCTE_Shafer_MEA_acute_per_network_burst_electrodes_number_mean: CCTE's Neural Acute Assay for Mean Number of Electrodes in a Network Burst, Shafer Lab (AID 2284021);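 also: curves fitted for decreases only so hits reduce electrodes per burst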
# Method in brief: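 Cultures of rat cortex neurons were exposed on DIV 13 or 15 to compounds at 0.03-40 uM in at least three wells each. Activity over 40 min before and 40 min after exposure at 37 C gave the percent change in electrodes per network burst.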
# [17] = CCTE_Shafer_MEA_acute_network_burst_percentage: CCTE's Neural Acute Assay for Percentage of Network Bursts, Shafer Lab (AID 2284022);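 also: curves fitted for loss so actives lower network burst percentage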
# Method in brief: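 Cortical neurons from rat were grown over microelectrode arrays and used on day 13 or 15 in vitro. Wells with at least 10 active electrodes received test chemical at 0.03-40 uM. Activity during 40 min of exposure was compared with the preceding 40-min baseline.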
# [18] = CCTE_Shafer_MEA_acute_cross_correlation_area: CCTE's Neural Acute Assay for Area of Cross Correlation, Shafer Lab (AID 2284024);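 also: area under pooled inter-electrode spike cross-correlation near zero lag as percent change from own baseline; curves fitted for loss of cross-correlation area so actives lower synchrony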
# Method in brief: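 Acute exposure of mature rat cortical networks (day 13 or 15 post-plating) to 0.03-40 uM compound. Spontaneous spiking on MEA, 40 min pre- and post-dose at 37 C.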
# [19] = CCTE_Shafer_MEA_acute_cross_correlation_HWHM: CCTE's Neural Acute Assay for Cross Correlation at Half Width at Half Maximum, Shafer Lab (AID 2284026);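 also: percent change per well from pre-dose baseline in spike cross-correlogram half width; hits are a decrease in cross-correlogram half width relative to DMSO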
# Method in brief: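 Primary cortex (rat), MEA, DIV 13/15; compound 0.03-40 uM; 40 min pre + 40 min post at 37 C; spike threshold 8x rms; wells need ≥10 active electrodes; endpoint = % change in cross-correlogram HWHM vs baseline, DMSO negative control.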
# [20] = CCTE_Shafer_MEA_acute_synchrony_index: CCTE's Neural Acute Assay for Synchrony, Shafer Lab (AID 2284027);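 also: network synchrony index of spontaneous spiking in primary rat cortical neurons on MEAs; fitted for loss of signal so actives lower synchrony relative to DMSO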
# Method in brief: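 Primary rat cortical neurons on 48-well MEAs, dosed at 0.03–40 uM on DIV 13 or 15. Spikes are recorded for 40 min at 37C before and after exposure, and synchrony index (0–1) is expressed as percent change from baseline per well.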
smiles,measurement,setting,value
CCOP(=S)(OCC)OC(Cl)C(Cl)(Cl)Cl (configuration not stated),outcome,[1],inactive
same,outcome,[2],inactive
same,outcome,[3],inactive
same,AC50,[4],23.4 µM (active)
same,AC50,[5],50 µM (active) and 19 µM (active)
COP(=O)(OC)SCn1c(=O)oc2cc(Cl)cnc21,outcome,[1],inactive
same,outcome,[2],inactive
same,outcome,[3],inactive
same,outcome,[6],inactive
same,outcome,[7],inactive
COc1ccc(C(=CC(=O)N2CCOCC2)c2ccc(Cl)cc2)cc1OC,outcome,[1],inactive
same,outcome,[2],inactive
same,outcome,[3],inactive
same,outcome,[7],inactive
CN1COCN(Cc2cnc(Cl)s2)C1=N[N+](=O)[O-],outcome,[1],inactive
same,outcome,[2],inactive
same,outcome,[8],inactive
same,outcome,[9],inactive
same,outcome,[10],inactive
same,outcome,[11],inactive
same,outcome,[12],inactive
same,outcome,[13],inactive
same,outcome,[14],inactive
same,outcome,[15],inactive
same,outcome,[16],inactive
same,outcome,[17],inactive
same,outcome,[18],inactive
same,outcome,[19],inactive
same,outcome,[20],inactive
same,outcome,[4],inactive
same,outcome,[5],inactive
S=C1NCCN1,outcome,[1],inactive
same,outcome,[2],inactive
same,outcome,[4],inactive
same,outcome,[5],inactive
CSC1=N[C@@](C)(c2ccccc2)C(=O)N1Nc1ccccc1,outcome,[1],inactive
same,outcome,[2],inactive
same,outcome,[8],inactive
same,AC50,[9],32 µM (active)
same,outcome,[9],inactive
same,AC50,[10],27.1 µM (active)
same,outcome,[10],inactive
same,outcome,[11],inactive
same,AC50,[12],20 µM (active) and 24.4 µM (active)
same,AC50,[13],37.7 µM (active) and 26.1 µM (active)
same,outcome,[14],inactive
same,AC50,[15],30.8 µM (active)
same,outcome,[15],inactive
same,outcome,[16],inactive
same,AC50,[17],22.1 µM (active)
same,outcome,[17],inactive
same,outcome,[18],inactive
same,AC50,[19],29.8 µM (active) and 18.1 µM (active)
same,AC50,[20],20 µM (active) and 22.8 µM (active)
same,outcome,[4],inactive
same,outcome,[5],inactive
C#CCC1=C(C)C(OC(=O)C2C(C=C(C)C)C2(C)C)CC1=O (configuration not stated),outcome,[1],inactive
same,outcome,[2],inactive
same,AC50,[8],13.3 µM (active)
same,AC50,[9],15.5 µM (active)
same,outcome,[10],inactive
same,outcome,[11],inactive
same,AC50,[12],12.7 µM (active)
same,AC50,[13],19.9 µM (active)
same,outcome,[14],inactive
same,AC50,[15],19.9 µM (active)
same,AC50,[16],5.78 µM (active)
same,AC50,[17],14.6 µM (active)
same,outcome,[18],inactive
same,outcome,[19],inactive
same,AC50,[20],17.8 µM (active)
same,outcome,[4],inactive
same,AC50,[5],9.95 µM (active)
same,outcome,[7],inactive
CCOP(=S)(OCC)Oc1ccc([N+](=O)[O-])cc1,outcome,[1],inactive
same,outcome,[2],inactive
same,outcome,[3],inactive
same,outcome,[4],inactive
same,outcome,[5],inactive
CCCCOC(=O)[C@@H](C)Oc1ccc(Oc2ccc(C#N)cc2F)cc1,outcome,[1],inactive
same,outcome,[2],inactive
same,outcome,[6],inactive
same,outcome,[7],inactive
CC(Oc1cccc(Cl)c1)C(=O)O (configuration not stated),outcome,[1],inactive
same,outcome,[2],inactive
same,outcome,[4],inactive
same,outcome,[5],inactive
